{
  "source": "PubChem BioAssay AID504474",
  "about": "(National Center for Advancing Translational Sciences (NCATS), 2011)",
  "note": "Calls of active or inactive are those of the source.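 Rule for the calls: active = clear inhibition of the enzyme's cutting of labeled DNA at one or more tested doses; inactive = response stays at baseline.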",
  "data": [
    {"molecular_target": "Tyrosyl-DNA phosphodiesterase 1 (Homo sapiens) (UniProt Q9NUW8)", "sequence (Q9NUW8 whole entry, looked up)": "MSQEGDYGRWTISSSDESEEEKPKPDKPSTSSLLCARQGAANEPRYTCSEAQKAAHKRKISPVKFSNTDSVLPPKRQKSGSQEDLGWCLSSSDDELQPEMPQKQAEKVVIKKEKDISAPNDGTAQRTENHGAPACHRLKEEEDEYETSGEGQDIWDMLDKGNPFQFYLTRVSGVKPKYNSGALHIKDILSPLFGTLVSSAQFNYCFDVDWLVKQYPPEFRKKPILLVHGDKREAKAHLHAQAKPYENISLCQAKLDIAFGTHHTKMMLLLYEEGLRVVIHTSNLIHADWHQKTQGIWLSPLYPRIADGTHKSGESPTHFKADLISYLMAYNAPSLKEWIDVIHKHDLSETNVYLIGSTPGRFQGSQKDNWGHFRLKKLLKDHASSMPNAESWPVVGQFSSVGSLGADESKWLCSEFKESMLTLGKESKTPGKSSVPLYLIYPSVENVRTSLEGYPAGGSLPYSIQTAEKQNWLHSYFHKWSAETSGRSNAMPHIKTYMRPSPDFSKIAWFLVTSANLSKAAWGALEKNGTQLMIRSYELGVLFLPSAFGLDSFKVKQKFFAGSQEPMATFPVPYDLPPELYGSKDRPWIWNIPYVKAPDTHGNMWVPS", "assay": "Gel-Based Assay for Inhibitors of Tyrosyl-DNA Phosphodiesterase (TDP1): Hit Validation", "conditions": "Recombinant TDP1, 32P-DNA substrate cleavage, gel densitometry", "from_the_text": "Assay Overview: Human tyrosyl-DNA phosphodiesterase I (Tdp1) is a rational anticancer target because this enzyme is involved in the repair of DNA lesions created by the trapping of human DNA topoisomerase I (Top1) following treatment by anticancer agents such as camptothecins. Recombinant Tdp1 was expressed and purified from E. coli in the laboratory (Anthony et al, Nucleic Acids Research, 2007, Vol. 35, 4474-4484). See below for assay protocol. This is assay was used to validate select hits from the related primary AlphaScreen assay (AID: 485290) NIH Molecular Libraries Probe Production Network [MLPCN] NIH Chemical Genomics Center [NCGC] Assay Provider: Yves Pommier and Christophe Marchand, National Cancer Institute\n5'-32P-labeled DNA substrate (1 nmol/L; N14Y; 5'-[…]-pY-3') was incubated with 0.2 nmol/L recombinant Tdp1 in the absence or presence of inhibitor for 15 min at room temperature in an assay buffer containing 1X PBS, pH 7.4, 80 mmol/L KCl and 0.01% Tween-20. Reactions were terminated by the addition of 1 volume of gel loading buffer [99.5% (v/v) formamide, 5 mmol/L EDTA, 0.01% (w/v) xylene cyanol, and 0.01% (w/v) bromophenol blue]. Samples were subjected to a 16% denaturing PAGE and gels were exposed after drying to a PhosphorImager screen (GE Healthcare). […]", "values": [
      {"smiles": "O=c1c2ccccc2nc2sc(Nc3cccc(Cl)c3)nn12", "Potency": "7.4 µM (active)"},
      {"smiles": "O=c1c2ccccc2nc2sc(Nc3ccc(F)cc3)nn12", "outcome": "inactive"}
    ]}
  ]
}
